Measurements published in the supplement of paper PMC3484114.
± gives the standard deviation.

What follows are molecules tested on OVCAR-3-derived ovarian cancer stem-like cells (spheroids) (assay: cell growth relative to untreated control; higher = more growth (less inhibition)). Conditions: 2.29 µM; 96 h.
How it was run: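 Percent growth was calculated against untreated wells once blanks were subtracted and Grubbs outliers removed. The cells were OVCAR-3 spheroid-derived stem-like cells, trypsinized and plated at 50,000 cells/mL in stem cell medium on ultra-low attachment 96-well plates for a 24 h preincubation. They were then exposed to compounds at 2.29 uM for 96 h at 37°C, 5% CO2, in 4 replicate wells, and viability was measured by TOX8 resazurin fluorescence (ex 560/em 590 nm) after 4 h.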

Row | SMILES | cell growth [%]
1 | Cn1c(=O)[nH]c2nncnc2c1=O | 92.3 ± 13
2 | CC(O)CCC(=O)c1ccoc1 (stereo not given) | 99 ± 17
3 | COC1CC(OC2CCC3(C=O)C4CCC5(C)C(C6=CC(=O)OC6)CCC5(O)C4CCC3(O)C2)OC(C)C1OC1OC(COC2OC(CO)C(O)C(O)C2O)C(O)C(O)C1O (stereo not given) | 63.1 ± 13
4 | C[n+]1cc2cc(O)c(O)cc2c2ccc3cc(O)c(O)cc3c21.c1ccncc1 | 91.8 ± 23
5 | CC(=O)O[C@H]1C[C@H](O[C@H]2[C@@H](O)C[C@H](O[C@H]3[C@@H](O)C[C@H](O[C@H]4CC[C@@]5(C)[C@H](CC[C@@H]6[C@@H]5CC[C@]5(C)[C@@H](C7=CC(=O)OC7)CC[C@]65O)C4)O[C@@H]3C)O[C@@H]2C)OC(C)[C@H]1O[C@@H]1O[C@H](CO)[C@@H](O)[C@H](O)[C@H]1O (stereo not given in full) | 21.7 ± 8.3
6 | CC[C@](C)(O)C(=O)O[C@H]1C(=O)O[C@@H]2C[C@H]3C(C)=C[C@H](O)[C@@H](O)[C@]3(C)[C@H]3[C@@]4(O)OC[C@]32[C@@H]1[C@@H](C)[C@H]4O | 138 ± 54
7 | CNC(=O)ON(C(C)=O)C(=O)NC | 114 ± 42
8 | C=C1C(C)C2C(Cc3ccccc3)NC(=O)C23C(OC(C)=O)/C=C/C(C)(O)CC(C)C/C=C/C3C1O (stereo not given) | 90.3 ± 20
9 | COC(=O)[C@@]12OC[C@]34[C@H]([C@@H](O)[C@@H]1O)[C@@]1(C)CC(=O)C(O)=C(C)[C@@H]1C[C@H]3OC(=O)[C@H](OC(=O)/C=C(\C)C(C)C)[C@@H]24 | 6.1 ± 4.4
10 | CC(C)OP(=O)(OC(C)C)C(N(C)C)P(=O)(OC(C)C)OC(C)C.[Cl][Sn]([Cl])([Cl])[c]1ccccc1 | 62.2 ± 17
